Screening results (PubChem BioAssay)
MITF primary – human MITF inhibition, primary screen | O75030 | AlphaScreen MITF homodimerization, bead proximity signal | inhibition, % at 2.6 µM | 650,000 compounds, 0.91% hits | AID 1259374; in the data active means inhibition above about 50%;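 further: 0% = vehicle wells with protein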
Target sequence (O75030 whole entry, looked up): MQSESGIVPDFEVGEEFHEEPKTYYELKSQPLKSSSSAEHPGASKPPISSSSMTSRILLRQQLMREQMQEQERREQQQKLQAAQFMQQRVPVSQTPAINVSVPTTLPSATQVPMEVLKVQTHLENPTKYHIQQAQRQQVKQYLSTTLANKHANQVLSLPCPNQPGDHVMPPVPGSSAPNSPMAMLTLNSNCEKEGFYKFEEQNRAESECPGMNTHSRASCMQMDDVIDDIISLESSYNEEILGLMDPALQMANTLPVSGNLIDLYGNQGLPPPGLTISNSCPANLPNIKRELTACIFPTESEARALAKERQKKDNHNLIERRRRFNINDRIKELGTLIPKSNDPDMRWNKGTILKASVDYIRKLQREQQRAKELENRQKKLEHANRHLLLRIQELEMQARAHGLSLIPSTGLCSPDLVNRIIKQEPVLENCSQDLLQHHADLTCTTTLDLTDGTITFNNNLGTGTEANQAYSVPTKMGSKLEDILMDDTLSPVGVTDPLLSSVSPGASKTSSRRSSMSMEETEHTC
FBW7 act – human FBW7 E3 ligase activation, primary screen | AlphaScreen FBW7–phospho-cyclin E peptide binding, activator screen | normalized activity (activation), % at 26.1 µM | 650,000 compounds, 0.13% hits; in the data active means normalized activity above about 1.9%;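 further: purified mutant Fbw7 with reduced substrate affinity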
TEAD-YAP inh – TEAD-YAP interaction inhibition. HEK-TIYL cells, TEAD-Gal4/YAP UAS-luciferase luminescence. inhibition, % at 9.12 µM. 640,000 compounds, 1.4% hits. AID 1259422; in the data active means inhibition above about 32%;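 further: 0% = median of test compound wells and 100% = reference inhibitor wells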
GPR151 activ – activates the human receptor GPR151 | PathHunter beta-arrestin GPR151 cells, luminescence | activation, % at 11.2 µM | 650,000 compounds, 1% hits; in the data active means activation above about 4.9%;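 further: 0% = median of compound wells and 100% = cells with positive control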
Starred values were filed as active, the others as inactive. This is a sample that favours compounds with a hit; in the whole collection about 3.5% have one here.

SMILES | MITF primary | FBW7 act | TEAD-YAP inh | GPR151 activ
CCOc1ccc2nc(NCCNC(=O)Nc3ccc(F)cc3)c(C#N)cc2c1 | -8 | 0 | -6 | 0
O=C(NCc1ccncc1)c1ccc(OC2CCN(Cc3cc4ccccc4o3)CC2)cc1 | 3 | 0 | 45* | 3
COC(=O)c1ccc(C)c(NS(=O)(=O)c2ccc(C)cc2)c1 | -6 | 0 | 56* | 0
CC(=O)Nc1ccc(NC(=O)C2CC=CCC2C(=O)O)cc1 (configuration not stated) | -5 | 0 | 1 | -1
CCOC(=O)N1CCN(Cc2ccc3c(c2)CN(C(=O)c2ccc[n+]([O-])c2)CCO3)CC1 | 13 | 0 | 4 | 0
Cc1cccc(-n2ncc3c(N4CCCC4)ncnc32)c1 | 0 | 0 | 52* | 0
COc1cccc(-c2cc(C(=O)Nc3cc(C)nn3-c3ccccc3)no2)c1 | 3 | 0 | 1 | 1
O=C(CCC(=O)OCC(=O)c1ccc(Cl)c(Cl)c1)Nc1ccc(F)cc1 | 13 | 1 | 0 | 1
CC(=O)Nc1ccnn1C1CCN(Cc2ccc(-c3ccccc3)cc2)CC1 | 14 | 0 | -17 | 0
COc1ccccc1N1C(=O)/C(=C\c2cccn2C)C(=O)NC1=S | 56* | 0 | 14 | 0
CCN(CC)C(=O)c1ccc2nc(NC(=O)c3cccs3)sc2c1 | -6 | 0 | 88* | -10
Cc1ccc(S(=O)(=O)N2CCN(Cc3cccc4ccccc34)CC2)cc1 | 44 | 0 | -4 | -2
Cc1ccc(C(=O)Nc2ccc(C(=O)N3CCCCC3)cc2)cc1 | 12 | 3.4* | -18 | -2
CCOC(=O)C1=CN(Cc2ccc(OC)cc2)C=C(C(=O)OCC)C1c1ccccc1OCc1ccccc1 | -20 | 2.2* | 8 | 0
CC[C@@H]1NC(=O)[C@H]2CN(C(=O)c3ccccc3Cl)CCN2C1=O | 4 | 0 | 2 | 2
COC(F)(C(=O)Nc1cccn2cc(-c3ccccc3)nc12)C(F)(F)F (configuration not stated) | 0 | 1 | 2 | 2
COc1ccc(-c2nc(C(N)=O)c3[nH]c(=O)n(-c4ccc(C)cc4)c3n2)cc1O | -6 | 0 | 67* | 0
O=c1[nH]c(N/N=C/c2ccccc2O)nnc1Cc1ccccc1 | 101* | 0 | 60* | 4
O=C(CCN1N=C(c2ccccc2)CCC1=O)NCc1ccc(Cl)cc1 | -3 | 0 | -7 | 0
CCC(C)NC(=O)c1ccc2c(c1)ncn2-c1cc(C)ccc1OC (configuration not stated) | 10 | 0 | 8 | 0
Cc1sc2nc(SCC#N)[nH]c(=O)c2c1C | 1 | 1 | 46* | 0
O=C(OC(c1ccccc1)c1nccc2ccccc12)c1ccc(F)cc1 (configuration not stated) | -18 | 1 | 52* | 1
CCc1ccc(C(=O)Nc2nc3ccccc3s2)cc1 | -2 | 0 | 50* | -5
Cc1ccc(CNC(=O)CCn2c(=S)[nH]c3ccsc3c2=O)cc1 | 4 | 0 | -5 | -1
COC(=O)Nc1ccc(S(=O)(=O)N2CCCc3ccccc32)cc1 | 7 | 0 | 56* | 2
SMILES | MITF primary | FBW7 act | TEAD-YAP inh | GPR151 activ
NCCNc1ccc([N+](=O)[O-])c(NCc2ccccc2)c1 | 6 | 0 | 15 | 1
CC(C)n1cnc2c(Nc3ccc4c(c3)OCO4)nc(Nc3ccc(-n4ccnc4)cc3)nc21 | 6 | 0 | 39* | -1
COc1ccc(N2C(=O)CC(SCCN)C2=O)cc1 (configuration not stated) | 27 | 2.5* | -29 | -1
O=S(=O)(NCc1ccncc1)c1ccc(Br)cc1Br | 5 | 0 | 32* | 1
COc1ccc(CCNc2ncnc3sccc23)cc1 | -11 | 0 | 49* | 2
CCOC(=O)N1CCC(n2c(SCC(=O)Nc3ccc(C)cc3)nc3ccccc3c2=O)CC1 | 4 | 0 | 55* | -1
COc1cccc(/C=N/NC(=O)c2cncc(Br)c2)c1O | 90* | 0 | 80* | -5
O=C(Cn1c(SCC(=O)Nc2nccs2)nc2ccccc21)NCc1ccccc1 | 3 | 0 | 1 | 0
Cc1ccnc(NC(c2ccc(C(C)C)cc2)c2ccc3cccnc3c2O)c1 (configuration not stated) | 4 | 0 | 53* | 0
O=C(CSc1nnc(-c2ccco2)c(-c2ccco2)n1)Nc1cccc(C(=O)O)c1 | 26 | 0 | 1 | 1
Cc1ccccc1-n1c(SCC(=O)Nc2nccs2)nnc1-c1cccnc1 | 3 | 0 | 62* | 1
O=C(c1cc2c(s1)CCC2)N1CCC(c2ccncc2)CC1 | 17 | 0 | 33* | -1
CNC(=O)c1ccccc1Nc1cc(Nc2ccc(C(=O)N(C)C)cn2)ncc1C(F)(F)F | -4 | 0 | 84* | -1
CC(=O)Nc1ccc(NC2=C/C(=N/S(=O)(=O)c3ccccc3)c3ccccc3C2=O)cc1 | 33 | 0 | 99* | 0
CN(Cc1ccccc1)c1ccnc2c(-c3cccc(CO)c3)cnn12 | -18 | 0 | 76* | 0
COc1ccc(N2C(N)=C(C#N)C(c3ccc(OC)c(OC)c3)C3=C2CCCC3=O)cc1 (configuration not stated) | -3 | 0 | 62* | 0
Cc1ccc(-c2nc3cc(NC(=O)c4cccnc4)ccc3o2)cc1Cl | 8 | 0 | -5 | 2
CSCCOC(=O)C1=C(C)NC(=O)NC1c1ccc(Br)s1 (configuration not stated) | 16 | 0 | -3 | 0
Cc1ncc(-c2ccncc2)c(C2CCCN(CC(=O)Nc3nccs3)C2)n1 (configuration not stated) | -2 | 0 | -16 | 0
Cc1ccc(-c2cccc3cnc(Nc4ccc(C(=O)N5CCOCC5)cc4)nc23)cn1 | 22 | 0 | 49* | 0
COc1ccccc1-c1cnc2c(NC3CCC(O)CC3)nccn12 (configuration not stated) | 14 | 0 | 50* | 0
Cc1ccc(Nc2nc(CSc3nnnn3-c3ccccc3)cs2)cc1 | 12 | 0 | -2 | 1
CC(C)c1cc(C(=O)NCCc2ccccc2)nn1-c1nc2ccccc2s1 | 2 | 0 | 44* | 0
CC(=O)N1c2ccccc2NC2=C(C(=O)CCC2)C1c1cccc(Br)c1 (configuration not stated) | -11 | 0 | 37* | -1
C=CCn1c(-c2ccc(Br)cc2)csc1=Nc1ccc(C)cc1 | 5 | 0 | -1 | 0
SMILES | MITF primary | FBW7 act | TEAD-YAP inh | GPR151 activ
COCCNS(=O)(=O)c1cccc(S(=O)(=O)c2cccc(S(=O)(=O)NCCOC)c2)c1 | 0 | 0 | -1 | -1
CCOC(=O)c1ccc(NC2=C(N)C(=O)c3ccccc3C2=O)cc1 | 13 | 0 | -6 | -2
CCn1c(=O)c2cc(C(=O)N(C)CCC#N)sc2c2ccccc21 | -9 | 0 | 7 | 1
COc1ccc(Br)cc1C1CC(=O)c2c(ccc3ccccc23)N1 (configuration not stated) | 2 | 0 | 37* | 0
FC(F)(F)c1cccc(CNc2nc(N3CCOCC3)nc3nc[nH]c23)c1 | 0 | 0 | -4 | -2
CCN1CCc2c(sc(NC(=S)NC(=O)/C=C/c3ccccc3)c2C(N)=O)C1 | 10 | 0 | -3 | 0
COc1ccc(N2CC(C(=O)NCCc3ccccc3)CC2=O)cc1 (configuration not stated) | -56 | 0 | -6 | 0
CCOc1cc(N2CCN(C(=O)c3ccc(OC)c(OC)c3)CC2)nc(C)n1 | 6 | 0 | 2 | 1
